# Measured values as given in PubChem BioAssay.
# Active and inactive are the calls of the source.
# Key:
# [1] = tested on: Plasmodium falciparum Sir2 (PF13_0152, Sir2A); assay: Plasmodium falciparum Sir2A binding compounds – biochemical, small-molecule microarray, 635 nm fluorescence, primary screen (AID 1098); settings: fluorescence 635 nm, higher = more signal;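 further: score merges spot fluorescence intensity with its signal-to-noise ratio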
# [2] = probe aDKK1 binding to arrayed compounds – biochemical, biotinylated probe, 635/667 nm fluorescence, primary screen (AID 1099); settings: small-molecule microarray, higher = more signal;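 further: score merges 667nm spot fluorescence with signal to noise across triplicate slides; reference of the scale not given here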
# [3] = probe aCHRDL2 binding to arrayed compounds – biochemical, biotinylated probe, 635/667 nm fluorescence, primary screen (AID 1100); settings: small-molecule microarray, higher = more signal
# [4] = change in splice reporter luminescence, either direction, cell-based, HEK293, spliceosome inhibition project, primary screen (AID 1101); settings: HEK293 splicing luciferase reporter, 24 h, higher = more signal, called active from +8 up or from −8 down;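 further: HEK293 cells carrying a splicing-competent luciferase reporter gene; test concentration not given here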
# [5] = target: Fibroblast growth factor 10 (Homo sapiens) (UniProt O15520); assay: compounds binding fibroblast growth factor 10 – biochemical, small-molecule microarray, 635 nm fluorescence, primary screen (AID 1102); settings: FGF10 binding, fluorescence 635 nm, higher = more signal
# [6] = tested on: glycogen synthase kinase-3 (GSK3A per assay name; protocol says GSK3B); assay: compounds binding glycogen synthase kinase-3 – biochemical, small-molecule microarray, 635 nm fluorescence, GSK3A, primary screen (AID 1103); settings: fluorescence 635 nm, higher = more signal; further: the record names both GSK3A and GSK3B
# [7] = target: Epidermal growth factor receptor (Homo sapiens) (UniProt P00533); assay: compounds binding epidermal growth factor receptor – biochemical, small-molecule microarray, 635 nm fluorescence, primary screen (AID 1104); settings: EGFR binding, higher = more signal;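 further: score merges 667 nm emission intensity with spot signal to noise over triplicate slides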
# [8] = target: Follistatin-related protein 3 (Homo sapiens) (UniProt O95633); assay: compounds binding follistatin-related protein 3 – biochemical, small-molecule microarray, 635 nm fluorescence, primary screen (AID 1105); settings: FSTL3 binding, higher = more signal;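 further: score merges emission near 667 nm and signal to noise per printed spot across three slides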
# [9] = target: Dickkopf-related protein 1 (Homo sapiens) (UniProt O94907); assay: small molecules binding DKK1 protein – biochemical, small-molecule microarray, 635 nm fluorescence scan, primary screen (AID 1106); settings: higher = more signal;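 further: score merges emission near 667 nm with signal to noise over three replicate slides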
# [10] = tested on: Inhibin beta A chain (activin A); assay: small molecules binding activin A – biochemical, small-molecule microarray, 635 nm fluorescence scan, primary screen (AID 1107); settings: INHBA, higher = more signal;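 further: mouse activin A protein probed at 4.33 µg/mL on printed slides; score merges bound-protein fluorescence near 667 nm with spot signal-to-noise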
# Sequence of Follistatin-related protein 3 (Homo sapiens) (O95633 whole entry, looked up): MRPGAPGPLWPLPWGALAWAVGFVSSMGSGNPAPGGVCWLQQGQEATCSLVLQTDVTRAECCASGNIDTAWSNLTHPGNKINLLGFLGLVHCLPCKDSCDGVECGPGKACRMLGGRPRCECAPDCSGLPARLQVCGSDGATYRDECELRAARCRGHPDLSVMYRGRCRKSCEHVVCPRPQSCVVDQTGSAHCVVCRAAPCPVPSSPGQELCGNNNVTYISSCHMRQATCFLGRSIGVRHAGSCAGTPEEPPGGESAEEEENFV
# Sequence of Fibroblast growth factor 10 (Homo sapiens) (O15520 whole entry, looked up): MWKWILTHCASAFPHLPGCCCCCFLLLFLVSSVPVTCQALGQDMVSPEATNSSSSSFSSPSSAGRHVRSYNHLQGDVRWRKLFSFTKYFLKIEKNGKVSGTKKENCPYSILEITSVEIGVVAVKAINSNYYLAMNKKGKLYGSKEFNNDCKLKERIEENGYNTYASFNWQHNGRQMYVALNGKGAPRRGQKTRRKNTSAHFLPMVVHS
# Sequence of Dickkopf-related protein 1 (Homo sapiens) (O94907 whole entry, looked up): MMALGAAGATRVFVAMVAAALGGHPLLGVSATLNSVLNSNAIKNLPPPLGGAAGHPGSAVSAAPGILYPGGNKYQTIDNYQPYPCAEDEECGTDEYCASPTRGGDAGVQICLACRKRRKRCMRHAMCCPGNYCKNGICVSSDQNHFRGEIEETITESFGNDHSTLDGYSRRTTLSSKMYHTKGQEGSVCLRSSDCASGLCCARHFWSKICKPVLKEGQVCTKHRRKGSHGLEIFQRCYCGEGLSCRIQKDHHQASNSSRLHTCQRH
# Sequence of Epidermal growth factor receptor (Homo sapiens) (P00533 whole entry, looked up): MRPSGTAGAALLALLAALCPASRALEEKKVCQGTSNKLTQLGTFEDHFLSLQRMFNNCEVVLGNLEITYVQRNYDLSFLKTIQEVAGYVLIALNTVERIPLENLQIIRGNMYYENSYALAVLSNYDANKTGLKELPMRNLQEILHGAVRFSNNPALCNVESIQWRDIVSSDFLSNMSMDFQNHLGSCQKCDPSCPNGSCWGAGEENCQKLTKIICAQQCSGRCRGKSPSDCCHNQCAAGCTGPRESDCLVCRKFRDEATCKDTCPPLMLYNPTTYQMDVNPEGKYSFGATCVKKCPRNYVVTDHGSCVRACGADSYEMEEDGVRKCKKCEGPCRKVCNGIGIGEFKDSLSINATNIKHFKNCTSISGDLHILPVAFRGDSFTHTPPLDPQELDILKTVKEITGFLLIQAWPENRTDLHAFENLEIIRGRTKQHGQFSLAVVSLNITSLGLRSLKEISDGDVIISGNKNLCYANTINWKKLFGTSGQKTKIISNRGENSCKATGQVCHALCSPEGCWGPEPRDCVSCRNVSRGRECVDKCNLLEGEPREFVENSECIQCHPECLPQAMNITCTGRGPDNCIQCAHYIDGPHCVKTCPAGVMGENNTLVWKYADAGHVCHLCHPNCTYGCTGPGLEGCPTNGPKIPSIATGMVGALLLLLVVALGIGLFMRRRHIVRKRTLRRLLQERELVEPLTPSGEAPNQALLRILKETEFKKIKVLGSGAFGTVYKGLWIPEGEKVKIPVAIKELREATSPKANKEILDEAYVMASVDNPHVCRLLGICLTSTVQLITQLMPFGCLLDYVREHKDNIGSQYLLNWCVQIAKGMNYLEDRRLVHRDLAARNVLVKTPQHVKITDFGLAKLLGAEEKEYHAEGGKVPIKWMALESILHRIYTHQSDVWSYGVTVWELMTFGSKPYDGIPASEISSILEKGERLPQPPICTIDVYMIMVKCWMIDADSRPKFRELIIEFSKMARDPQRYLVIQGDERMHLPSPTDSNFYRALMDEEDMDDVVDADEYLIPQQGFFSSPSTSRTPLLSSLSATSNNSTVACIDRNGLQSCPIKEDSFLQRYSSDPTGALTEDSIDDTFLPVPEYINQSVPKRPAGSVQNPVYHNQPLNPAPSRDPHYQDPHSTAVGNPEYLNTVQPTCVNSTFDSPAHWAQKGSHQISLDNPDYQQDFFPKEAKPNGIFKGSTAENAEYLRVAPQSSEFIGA
SMILES,composite z-score [1],composite z-score [2],composite z-score [3],z-score [4],composite z-score [5],composite z-score [6],composite z-score [7],composite z-score [8],composite z-score [9],composite z-score [10]
O=C1NC(=O)C2C1C=CC(C(O)Cc1ccccc1)N2Nc1ccccn1 (stereo not given),0.0468,0.133,-0.321,-0.818 (inactive),0.156,0.0157,0.377,0.233,0.0833,0.97
COc1ccccc1CN1C(=O)c2ccccc2[C@@H](C(=O)NCC(F)(F)F)[C@@H]1c1ccc(CO)cc1,1.68,-0.139,0.245,-0.14 (inactive),0.956,0.715,0.0304,0.941,0.0666,0.218
CCc1cc2c(nc1CC)CCN(CCC(C)=NOC[C@@H](O)COCc1ccco1)C2,1.54,0.0564,0.202,-0.0287 (inactive),0.529,1.3,1.78,1.5,1.7,2.1
COC(=O)[C@@H]1CCCN1C(=O)[C@@H](C)CO,0.42,-0.0908,-0.445,-0.74 (inactive),0.601,1.24,0.524,0.592,0.547,-0.198
C=CC[C@@H]1C=C[C@H](ON=C[C@@H](OC)[C@H](C)C=CCC(=O)OC)[C@@H](CO)O1,-0.433,-0.0759,-0.615,0.653 (inactive),0.423,0.306,-0.0453,0.343,0.17,0.496
COC(=O)[C@H](C)NC(=O)CCC1CC(OC(=O)NCc2ccc3c(c2)OCO3)CC2(CCCC(COC(=O)NCCOc3ccccc3)O2)O1 (stereo not given in full),0.46,-0.211,-0.636,-2.8 (inactive),0.658,1.29,0.536,0.649,0.679,0.0689
CC(CCC(=O)OC[C@H]1O[C@H](C#Cc2ccccc2)C=C[C@@H]1Oc1ccc(C)cc1)=NOC[C@@H](O)[C@H]1O[C@@H]2OC(C)(C)O[C@@H]2[C@H]1O,0.373,-0.339,-0.505,0.29 (inactive),-0.369,-0.579,-1.03,-0.638,-0.335,0.302
COc1ccc(OC[C@H]2Cc3c(-c4ccccc4)nc4c(c3CO2)CN(CCOc2ccccc2)CC4)cc1,1.07,0.521,-0.233,-1.47 (inactive),0.883,0.94,0.487,1.03,0.85,0.726
CCN1C(=O)[C@H]2[C@H]3[C@H](O)C=CC(=O)[C@@H]3CC[C@H]2C1=O,0.163,-0.094,-0.484,0.403 (inactive),0.402,0.743,0.378,0.548,0.444,-0.114
CCOC(=O)NN=C1C[C@@H](O)[C@@H](O)[C@@H]2[C@@H]3C(=O)N(C4CCCCC4)C(=O)[C@@H]3CC[C@H]12,0.253,0.135,-0.0663,0.035 (inactive),0.38,0.518,0.416,0.333,0.701,-0.341
CC(=O)OC[C@H]1O[C@H](CCON=C(C)CCC(=O)OC[C@H]2O[C@H](C#Cc3ccccc3)C=C[C@@H]2Oc2ccc(C)cc2)C=C[C@@H]1OC(C)=O,0.825,-0.304,-0.632,-0.35 (inactive),0.167,-0.219,0.259,0.521,0.495,0.659
CCCC=C(CCC)[C@@H](NC(=O)c1ccc(-c2ccccc2)cc1)c1ccc(C(=O)OC)cc1,0.407,0.245,1,-0.492 (inactive),-0.316,0.472,-0.237,0.0286,-0.673,0.244
CC(C)(C)N1CC=CC23O[C@@H]4C=CCCOC(=O)C4[C@H]2C(=O)N(CCCCCO)[C@@H]3C1=O (stereo not given in full),1.87,-0.399,0.0199,0.164 (inactive),-0.0123,0.126,-0.0688,-0.361,-0.236,0.773
COCCCNC(=O)[C@@]1(C)c2ccccc2C(=O)N(Cc2ccc(OC(F)(F)F)cc2)[C@H]1c1ccc(CO)cc1,0.655,0.506,0.973,-0.346 (inactive),-0.527,-1.3,-1.11,-0.851,-0.401,0.153
C=CC[C@@H]1C=C[C@H](ON=Cc2ccc(C(=O)N3[C@H](c4ccc(C)cc4)[C@@H](C)CC[C@H]3C(=O)OC)cc2)[C@@H](CO)O1,0.608,-0.313,-0.422,-0.0467 (inactive),0.59,0.363,0.475,0.609,0.381,0.694
COc1cccc([C@@H]2Oc3ccc(Br)cc3C(=O)[C@H]2O)c1,0.237,-0.257,-0.423,-1.7 (inactive),1.19,0.101,0.312,0.892,0.221,0.287

SMILES,composite z-score [1],composite z-score [2],composite z-score [3],z-score [4],composite z-score [5],composite z-score [6],composite z-score [7],composite z-score [8],composite z-score [9],composite z-score [10]
CC(C)CON=C1C[C@@H](O)[C@@H](O)[C@@H]2[C@@H]3C(=O)N([C@@H](C)c4ccccc4)C(=O)[C@@H]3CC[C@H]12,0.43,-0.325,-0.565,0.115 (inactive),1.07,0.778,0.39,1.24,0.76,-0.204
CO[C@@H]1COC(=O)CC=C[C@@H](C)COC(=O)[C@H](COCc2ccccc2)NC(=O)CC=C[C@H]1C,1.49,-0.526,-1.31,-0.912 (inactive),0.285,0.19,0.912,1.23,1.64,1.63
COC(=O)C1(C)C=C2C(=C(c3ccccc3)C(=O)C2C)CN1 (stereo not given),0.537,1.14,1.22,1.21 (inactive),-0.174,-0.824,-0.709,-1.29,-1.16,1.45
O=C1O[C@@H](c2ccccc2)[C@@H](c2ccccc2)N2[C@@H](c3ccc(OCCO)cc3)[C@]3(C(=O)Nc4ccccc43)[C@@H](C(=O)N3CCN(c4ncccn4)CC3)[C@H]12,1.4,0.556,-0.0223,-0.0125 (inactive),0.69,1.22,0.774,1.23,0.886,0.38
CCOC(=O)NN=C1C[C@@H](O)[C@@H](O)[C@@H]2[C@@H]3C(=O)N(CC)C(=O)[C@@H]3CC[C@@H]12,0.163,-0.407,-0.263,0.379 (inactive),0.664,0.434,0.684,0.518,0.14,-0.232
Cn1c(=O)n2n(c1=O)[C@H]1[C@H](O)[C@@H]3O[C@@H]3C(=NOC[C@@H](O)COCc3ccco3)[C@H]1CC2,0.608,-0.198,-0.505,-0.695 (inactive),0.131,0.698,0.475,0.541,0.0999,0.0409
NCCCCCNC(=O)[C@@H]1C[C@@H]2C(=O)N3CCC[C@H]3C(=O)N2[C@@H]1c1cccc(OCCO)c1,0.963,1.61,0.948,-0.298 (inactive),0.506,0.821,0.515,0.984,1.17,1.63
C[C@@H]1C=CCC(=O)OC[C@H](C)C(=O)OC[C@H]2O[C@H]1C=C[C@H]2O,0.128,-0.439,-0.833,1.17 (inactive),0.678,0.387,0.339,0.808,0.545,-0.181
COC(=O)CC=C[C@@H](C)[C@H](OC)c1ccccc1Br,-0.581,-0.133,-0.499,-0.0767 (inactive),0.0042,0.169,0.181,0.231,0.503,0.887
CC(CCC(=O)OC[C@H]1O[C@H](C#Cc2ccccc2)C=C[C@@H]1Oc1ccc(C)cc1)=NOC[C@@H](O)COCc1ccco1,1.33,-0.627,-0.044,-0.0928 (inactive),-3.07,-1.25,-3.58,-3.18,-2.09,-2.69
CCOC(=O)C[C@H]1[C@H](OC(=O)c2ccc(C(=O)c3ccccc3)cc2)[C@@H](NC(=O)c2ccc(-c3ccccc3)cc2)c2cc(OCCCO)ccc2N1C(=O)c1ccc2ccccc2n1,1.02,-0.301,-0.432,-0.784 (inactive),1.29,0.838,0.519,0.775,0.606,0.23
CC[C@@H](c1ccccc1)n1c(=O)n2n(c1=O)[C@H]1[C@H](O)[C@@H]3O[C@@H]3C(=NOCC(C)C)[C@H]1CC2,0.315,-0.187,-0.532,1.26 (inactive),-0.0238,0.0344,0.143,0.227,0.202,-0.0597
COC(=O)CC=C[C@@H](C)[C@@H](C=NO[C@@H](C)c1cc(-c2c(C)cc(C)cc2C)no1)OC,-0.677,0.237,1.07,-1.2 (inactive),-1.72,-1.19,-1.81,-1.67,-2.42,-0.2
C#CCCCON=C1C[C@@H](O)[C@@H](O)[C@@H]2[C@@H]3C(=O)N(Cc4ccccc4)C(=O)[C@@H]3CC[C@H]12,1.43,-0.369,-0.417,-0.658 (inactive),0.388,0.147,1.03,0.29,0.525,0.269
C[C@@H](c1ccccc1)N1C(=O)[C@H]2[C@H]3[C@H](O)C=CC(=O)[C@@H]3CC[C@H]2C1=O,-0.0301,-0.293,-0.674,0.432 (inactive),0.373,0.606,0.54,0.699,0.557,0.25
